Experimental data reported in PMC4336329 (PLoS ONE, 2015).
Out of some 310,000 compounds screened, about 14,000 (4.5%) showed an effect of 50% or more. Effects have a minus sign here. This is one part of a sample in which strong results are shown more often than they occur.

target: human ether-à-go-go-related gene (hERG) potassium channel (human, UniProt Q12809); test: primary screen, population patch clamp on CHO cells stably expressing hERG; higher = less effect of the substance
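Note: peak tail current of the secondary pulse compared with the same well before compound.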

Chain of human ether-à-go-go-related gene (hERG) potassium channel (Q12809 whole entry, looked up): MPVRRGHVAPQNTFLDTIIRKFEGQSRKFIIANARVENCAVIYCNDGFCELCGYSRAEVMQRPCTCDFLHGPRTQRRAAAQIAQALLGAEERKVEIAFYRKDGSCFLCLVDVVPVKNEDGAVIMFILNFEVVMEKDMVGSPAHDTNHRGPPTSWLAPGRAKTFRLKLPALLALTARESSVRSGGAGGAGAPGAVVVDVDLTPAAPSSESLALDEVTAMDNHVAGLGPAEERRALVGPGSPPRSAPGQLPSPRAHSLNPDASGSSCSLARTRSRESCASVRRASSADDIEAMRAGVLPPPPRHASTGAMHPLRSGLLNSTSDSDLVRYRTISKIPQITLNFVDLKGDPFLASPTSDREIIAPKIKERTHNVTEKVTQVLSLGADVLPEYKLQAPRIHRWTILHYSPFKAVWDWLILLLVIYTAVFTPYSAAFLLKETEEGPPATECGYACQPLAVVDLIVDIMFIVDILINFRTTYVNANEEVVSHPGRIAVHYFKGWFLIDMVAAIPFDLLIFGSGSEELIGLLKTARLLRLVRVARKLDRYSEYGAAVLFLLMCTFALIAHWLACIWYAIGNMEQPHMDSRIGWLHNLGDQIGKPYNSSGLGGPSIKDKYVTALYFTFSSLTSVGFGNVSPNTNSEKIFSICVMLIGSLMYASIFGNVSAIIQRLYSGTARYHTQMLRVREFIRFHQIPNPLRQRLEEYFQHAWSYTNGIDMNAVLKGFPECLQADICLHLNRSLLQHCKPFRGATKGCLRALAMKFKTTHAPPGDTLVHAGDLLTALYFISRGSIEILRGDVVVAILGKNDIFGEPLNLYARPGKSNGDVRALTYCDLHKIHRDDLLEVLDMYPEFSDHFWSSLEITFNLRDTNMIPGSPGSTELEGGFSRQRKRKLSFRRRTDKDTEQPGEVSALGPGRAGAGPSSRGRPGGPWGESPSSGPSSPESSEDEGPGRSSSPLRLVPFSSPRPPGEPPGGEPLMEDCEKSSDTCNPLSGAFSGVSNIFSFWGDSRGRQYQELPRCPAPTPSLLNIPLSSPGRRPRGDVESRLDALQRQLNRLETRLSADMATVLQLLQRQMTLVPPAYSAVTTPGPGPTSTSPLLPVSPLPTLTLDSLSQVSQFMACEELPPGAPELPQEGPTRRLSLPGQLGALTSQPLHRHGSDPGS

Compound	hERG current change (%, negative = inhibition) at 10uM [%]
Cc1cc(C)c2nc(N3CCN(C(=O)c4cccs4)CC3)sc2c1	0.575
Cc1ccc(CSc2sc(C(=O)c3ccccc3)c(N)c2C#N)cc1	6.41
O=C(Nn1cc(C(=O)N2CCN(c3ccccc3F)CC2)c2ccccc2c1=O)c1cnccn1	2.84
CC1CCN(CCc2nc3cc(NC(=O)C(C)C)ccc3n2C)CC1	-0.549
COc1ccc(Cl)cc1NS(=O)(=O)c1cccc(C(=O)NCC(C)(C)N2CCOCC2)c1	-12.6
O=C(CN1CCN(C(C(=O)Nc2ccc(Cl)cc2C(F)(F)F)c2ccccc2)CC1)NC1CC1 (stereo not drawn)	-70.2
CCCC1=NN(C(=O)Cc2ccc(OC)c(OC)c2)C(O)(C(F)(F)F)C1 (stereo not drawn)	0.733
O=C(CSCc1ccc([N+](=O)[O-])cc1)NC1CC2CCC1C2 (stereo not drawn)	-15.3
Cc1cc(-c2cc(C(=O)NC3CCCC3)on2)nc(NC2CCCC2)n1	4.57
CSCC(C)N1CCC(CO)(CCc2ccccc2)CC1 (stereo not drawn)	-29.4
CCCc1nnc(SCC(=O)N(CC)CC)n1CC1CCCO1 (stereo not drawn)	21.9
C=C(Cl)COc1ccc2c(CCCC)cc(=O)oc2c1	-24.9
CCC(=O)Nc1cc(-c2nnc(OC)c3ccccc23)ccc1N1CCOCC1	-5.46
Cc1[nH]c2c(C(=O)N3CCCC(CCC(=O)NCc4ccccc4F)C3)cccc2c1C (stereo not drawn)	3.39
COc1cc2c(cc1Cl)/C(=C\CCN(C)C)c1ccccc1S2.O=S(=O)(O)O	-35.4
CC1CC(C)CN(CCCNC(=O)c2nn(C)c3c2CS(=O)(=O)c2ccccc2-3)C1 (stereo not drawn)	-64.2
CCOC(=O)NC1(C(F)(F)F)N=C(c2ccccc2)NC1=O (stereo not drawn)	4.77
O=c1c2ccccc2oc2nc(-c3ccco3)n(Cc3ccccc3)c(=O)c12	-9.22
Cc1cc(C)c2nc(N3CCC(C(=O)NCCCN4CC(C)CC(C)C4)CC3)sc2c1 (stereo not drawn)	-71.8
CCN(CC)C(=O)CSc1nc2ccccc2c(=O)n1CC1CCCCC1	-61
CCOCCCNC(=O)CCc1nnc2n(CCC(C)C)c(=O)c3ccccc3n12	-22.5
CCOc1ccccc1C(=O)OCC(=O)NCCNC(=O)COC(=O)c1ccccc1OCC	5.95
COC(=O)C(Cc1ccccc1)NC(=O)c1cccc(S(=O)(=O)N(C)C)c1 (stereo not drawn)	2.5
Cc1ccc(NS(=O)(=O)c2cc([N+](=O)[O-])ccc2NNC(=S)Nc2cc(C)ccc2C)c(C)c1	-0.00412

Compound	hERG current change (%, negative = inhibition) at 10uM [%]
O=C(C[n+]1cn(C(F)F)c2ccccc21)c1ccc(Br)cc1.[Br-]	-9.95
CC(=O)n1cc([C@H]2C=C(C(=O)NCc3ccccc3)O[C@@H](OCCCCO)C2)c2ccccc21	-62
CCOP(=O)(CC(C(C)=O)C(O)c1ccccc1)OCC (stereo not drawn)	11.3
CCOC(=O)c1c(Nc2ccccc2)sc(/C=C2\C=Nc3ccccc32)c1O	0.585
COc1ccc(/C=N/Nc2cc(C)nc3ccc(OC)cc23)c(OC)c1	-50.1
O=C(c1cc(-c2ccccc2)nc2ccccc12)N1CCCC1	2.55
O=C(C1CC1)N(Cc1ccco1)c1nc(-c2ccccc2)cs1	-8.62
O=S(=O)(c1ccc(F)cc1)N1CCN=C1SCc1cccnc1	-27.6
O=C(N/N=C/c1cc([N+](=O)[O-])ccc1O)C(O)(c1ccccc1)c1ccccc1	4.13
CCCCNC(=O)C1CCN(Cc2ccc(OCc3ccccc3)c(OC)c2)CC1.O=C(O)C(=O)O	-67.2
CN1CCOCCOc2ccccc2OCCOCC1	7.5
CC(=O)NS(=O)(=O)c1ccc(N/C(N)=N/c2nc(C)cc(C)n2)cc1	13.3
Cc1cc(C)c(C)c(S(=O)(=O)NCCN2CCOCC2)c1C	-9.48
COc1cc(NC(=O)Nc2cccc([N+](=O)[O-])c2)cc(OC)c1	1.42
CCCCc1ccc(N/C(N)=N/c2nc(C)cc(C)n2)cc1	-70.1
COc1ccc(-n2cc(CN3CCCC3)c(-c3cccc(F)c3)n2)cc1	-57
Cc1ccc(C(=O)NCc2ccc3c(c2)OCO3)cc1S(=O)(=O)N1CCCCC1	-26.4
CN(C)S(=O)(=O)c1ccc2nnn(OCC(=O)NC34CC5CC(CC(C5)C3)C4)c2c1	-51.7
Cc1ccc(-c2nn(-c3cccc(F)c3)cc2CNCc2cccnc2)o1	-51.6
Cc1ccc(C)c(N2CCN(S(=O)(=O)c3ccc4c(c3)NC(=O)CO4)CC2)c1	12.7
COc1ccc(CCN(C)C(=O)c2ccc(C)c(S(=O)(=O)N3CCCCC3)c2)cc1OC	-20.9
Cn1nnnc1SCC(=O)N1CCN(c2ccccc2)CC1	12.4
O=C(OC1CCOC1=O)c1cncc(Br)c1 (stereo not drawn)	-15.7
COc1ccc(CN2CCC(C)CC2)cc1OCc1ccccc1	-49.6
